The values that follow come from PubChem BioAssay AID624330 (Southern Research Specialized Biocontainment Screening …, 2012).

The term inhibition denotes the drop in the measured response relative to a control, in per cent.

Values joined by “and” are separate entries in the source; they are usually repeats but may differ in a detail not shown here. Equal entries are not always repeated. The whole screen tested about 340,000 compounds, of which about 2,100 (0.62%) were called active.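 Rule for the calls: active = first-screen hits whose inhibition reached a set limit at any dose in the follow-up dose series; inconclusive = inhibition above the set first-screen limit but never retested; inactive = the rest.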 Not all results are given here. Potency and affinity values are given separately.

The assay deals with Rac GTPase-activating protein 1 (Homo sapiens) (UniProt Q9H0H5). The assay can be described thus: blockers of MgcRacGAP-driven Rac1 GTP hydrolysis – biochemical, ADP Hunter fluorescence, primary and confirmatory, confirmation (AID 624330).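 Note: fluorescence reports GDP produced by GAP-driven GTP hydrolysis.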 As to conditions: MgcRacGAP-stimulated Rac1 GTP hydrolysis, at 30 µM, stronger effect = higher value, GST-tagged Rac1 F28L mutant substrate.
Rac GTPase-activating protein 1 (Homo sapiens), sequence (Q9H0H5 whole entry, looked up): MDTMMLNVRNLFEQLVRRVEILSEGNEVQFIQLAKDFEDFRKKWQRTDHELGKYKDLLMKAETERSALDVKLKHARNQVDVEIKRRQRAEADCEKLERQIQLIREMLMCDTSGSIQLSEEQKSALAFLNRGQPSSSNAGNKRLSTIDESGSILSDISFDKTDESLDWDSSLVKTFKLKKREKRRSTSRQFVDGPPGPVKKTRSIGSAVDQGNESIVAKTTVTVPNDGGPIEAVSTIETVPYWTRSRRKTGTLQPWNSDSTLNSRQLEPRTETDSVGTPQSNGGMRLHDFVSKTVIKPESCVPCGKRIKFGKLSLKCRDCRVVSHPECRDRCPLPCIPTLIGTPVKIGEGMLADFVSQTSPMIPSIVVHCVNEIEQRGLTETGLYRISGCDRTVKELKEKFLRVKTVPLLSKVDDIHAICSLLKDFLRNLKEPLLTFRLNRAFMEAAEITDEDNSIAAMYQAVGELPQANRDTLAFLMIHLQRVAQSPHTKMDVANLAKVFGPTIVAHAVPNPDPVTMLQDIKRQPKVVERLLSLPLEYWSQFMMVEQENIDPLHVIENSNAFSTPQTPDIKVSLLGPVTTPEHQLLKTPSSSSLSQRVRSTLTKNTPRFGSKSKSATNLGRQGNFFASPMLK
On to `COCCn1c(CN2CCc3ccccc3C2)nc2c1c(=O)n(C)c(=O)n2C`, for which the inhibition was 7.99% (inactive).

With `CCCc1nc2ccccc2n1CCOc1ccccc1`, the inhibition is 3.33% (inactive).

As for `CCOc1ccc(/C=C(\C#N)C(=O)NCC2CCCO2)cc1OCC` (stereo not drawn), the inhibition was -2.79% (inactive).

Regarding `CCOc1cc(/C=C(\C#N)C(=O)Nc2ccccn2)ccc1O`, the inhibition is 12.8% (inactive).

`N#C/C(=C/c1ccc(O)cc1)C(=O)NCc1ccc(Cl)cc1`: the inhibition was 3.42% (inactive).

In the case of `COc1ccc(/C=N/NC(=O)C(=O)NCc2cccnc2)cc1OC`, the inhibition is -5.14% (inactive).

As for `CCOc1cc(/C=C(\C#N)C(=O)NCC2CCCO2)ccc1OCC(N)=O` (stereo not drawn), the inhibition is 4.74% (inactive).

For the compound `N#C/C(=C/c1cccc(O)c1)C(=O)NCc1ccc(Cl)cc1`, the inhibition was 24.4% (inactive).

Consider `COc1cc(/C=N/NC(=O)C(=O)NCc2cccnc2)ccc1O`, for which the inhibition is 25.4% (inactive).

Regarding `COc1ccc(/C=C(\C#N)C(=O)NCc2cccnc2)cc1OC`, the inhibition is 0.52% (inactive).

For the compound `O=C(NCc1ccco1)C1CC(c2cc(C(F)(F)F)cc(C(F)(F)F)c2)=NO1` (stereo not drawn), the inhibition is 6.53% (inactive).

`COc1cc2c(cc1NC(=O)CN(C)Cc1nc3ccccc3c(=O)[nH]1)oc1ccccc12`: the inhibition was 5.31% (inactive).

Take `O=C(Nc1ccc(Cl)cc1Cl)NC1CCN(S(=O)(=O)c2ccc(F)cc2)CC1`: the inhibition is 9.28% (inactive).

Regarding `Cc1ccc(-c2ccc(/C=N/NC(=O)Cc3nnc(N)s3)o2)cc1Cl`, the inhibition was 7.23% (inactive).

On to `COc1ccc(S(=O)(=O)N2CCOCC2)cc1NC(=O)c1cc(C)oc1C`, for which the inhibition is 6.98% (inactive).

Take `O=C(Cn1nc(-c2ccccc2)c2ccccc2c1=O)Nc1ccc(F)cc1`: the inhibition is 5.93% (inactive).

For `O=C(Cn1sc2ccccc2c1=O)Nc1ccc(Cl)cc1`, the inhibition is 31.2% (inactive).

Turning to `CCn1c(=O)n(CC(=O)Nc2ccc(F)cc2)c(=O)c2ccccc21`, the inhibition is 12.4% (inactive).

Take `O=C(Cn1sc2ccccc2c1=O)Nc1ccc(Br)cc1`: the inhibition was 31.7% (inactive).

For the compound `O=c1c(-c2ccc(Br)cc2)[n+]([O-])c2ccccc2n1OCc1ccccc1`, the inhibition is -0.43% (inactive).

As for `CSc1ccc(Cn2nnc(C(=O)Nc3ccc(C)c(C)c3)c2N)cc1`, the inhibition was 8.18% (inactive).

In the case of `Cn1c(SCC(=O)Nc2cccc(F)c2)nnc1-c1cc2ccccc2o1`, the inhibition is 7.89% (inactive).

For `Nc1ccc(NC(=O)c2cccs2)cc1`, the inhibition is 24% (inactive).

For the compound `CC1=C(C(=O)NCCc2ccc(C)cc2)C2(CCC(C)CC2)OC1=O` (stereo not drawn), the inhibition was 7.59% (inactive).

As to `O=C(NC1=C(Nc2ccc(Cl)cc2)C(=O)c2ccccc2C1=O)c1ccccc1`, the inhibition is 6.16% (inactive).

`O=C(Nc1ccccc1Cl)c1ccccc1`: the inhibition was 6.83% (inactive).

Take `C/C(=N\NC(=O)C(O)c1ccccc1)c1cccnc1` (stereo not drawn): the inhibition was 2.12% (inactive).

Regarding `O=C(N/N=C/c1ccc(N2CCOCC2)s1)c1ccc(NS(=O)(=O)c2cccs2)cc1`, the inhibition was 18.4% (inactive).

As to `O=C(NN=Cc1ccc(N2CCOCC2)s1)c1ccc([N+](=O)[O-])cc1`, the inhibition is 9.59% (inactive).

Consider `COc1ccc(C(=O)N/N=C/c2ccc(N3CCOCC3)o2)cc1OC`, for which the inhibition is 14.2% (inactive).

Turning to `COc1ccc(C(=O)N/N=C/c2sc(N3CCOCC3)nc2-c2ccccc2)cc1OC`, the inhibition was 7.1% (inactive).

With `O=C(N/N=C/c1ccc(N2CCOCC2)s1)c1ccccc1Cl`, the inhibition was 25.1% (inactive).

Consider `Nc1ccc(C(=O)N/N=C/c2sc(N3CCOCC3)nc2-c2ccccc2)cc1`, for which the inhibition is 12% (inactive).

In the case of `CCCNC(=O)CSC1=N/C(=C/c2ccc(F)cc2)C(=O)N1CC`, the inhibition was -5.26% (inactive).

As to `CCC(=O)NC(=S)Nc1ccc(S(=O)(=O)NC(C)C)cc1`, the inhibition is -11.4% (inactive).

Consider `O=C(COC(=O)C1CCC1)Nc1cccc(Cl)c1`, for which the inhibition was 2.49% (inactive).

Turning to `O=C(NC1CCCCC1)C(c1ccncc1)N(C(=O)c1csnn1)c1ccc(F)cc1` (stereo not drawn), the inhibition was 0.4% (inactive).

`CC1=CCC2C(=O)N(c3ccccc3OC(=O)c3ccccc3F)C(=O)C2C1` (stereo not drawn): the inhibition is 2.92% (inactive).

In the case of `C=CCC1CCC/C(=N\NS(=O)(=O)c2ccc(C)cc2)C1` (stereo not drawn), the inhibition is -4.06% (inactive).

`Nc1ccn(CCCN2CCN(C(=O)C3CC3)CC2)c(=O)n1`: the inhibition was 15.1% (inactive).

As for `COc1cc(C2c3[nH]c4ccccc4c3C[C@H]3C(=O)N(CCO)CC(=O)N23)cc(OC)c1OC` (stereo partly drawn), the inhibition is 8.37% (inactive).

For `Cc1c(C(=O)N2CCN(S(=O)(=O)c3ccccc3)CC2)oc2ccccc12`, the inhibition was 3.82% (inactive).

Regarding `O=C(Nc1ccccc1)N1CCc2scc[n+]2-c2ccccc21`, the inhibition was 16.9% (inactive).

Turning to `O=C(NCc1nnc(SCC(=O)N2CCOCC2)o1)c1c(F)cccc1F`, the inhibition was 7.33% (inactive).

On to `O=C(NNc1c(Cl)cccc1Cl)c1sccc1Cl`, for which the inhibition is 6.69% (inactive).

As to `COc1ccc(C(=O)Nc2ccc3ccccc3c2)cc1`, the inhibition was 3.97% (inactive).

Regarding `COc1ccc(NC(C)=O)c(C)c1`, the inhibition was -3.51% (inactive).

`COc1ccc(Nc2cccc3ccccc23)cc1`: the inhibition is 31.6% (inactive).

For the compound `COc1ccc(Nc2cccccc2=O)cc1`, the inhibition is 7.45% (inactive).

For `O=C(Nc1ccc(S(=O)(=O)Nc2ncccn2)cc1)c1ccccc1`, the inhibition is 2.75% (inactive).

Take `CCc1cccc(CC)c1NC(=O)CN1CCN(c2ccccc2)CC1`: the inhibition was 20.5% (inactive).

`COc1ccc(OC)c(CN2CCN(C(=O)c3cc(S(=O)(=O)Nc4ccccc4OC)ccc3C)CC2)c1`: the inhibition was -2.48% (inactive).

Regarding `COc1ccccc1NS(=O)(=O)c1ccc(C)c(C(=O)N2CCCC2)c1`, the inhibition was -1.95% (inactive).

With `COc1cc(C(O)P(=O)(OCCC(C)C)c2ccc(N(C)C)cc2)cc(OC)c1OC` (stereo not drawn), the inhibition was -1.91% (inactive).

Consider `CN(C)/C=N/c1ncc(C(=O)c2ccccc2)s1`, for which the inhibition was 7.32% (inactive).

Take `CN(C)/C=N/c1ncc(C(=O)c2ccc(Cl)cc2)s1`: the inhibition is 3.44% (inactive).

As to `COc1ccc(CC(=O)NNC(=O)c2cc(Cl)ccc2OC)cc1`, the inhibition was -0.57% (inactive).

Turning to `CC(Oc1ccccc1)C(=O)NC1C(=O)N2C1SC(C)(C)C2C(=O)O` (stereo not drawn), the inhibition is 6.29% (inactive).

For `Cc1nnc(Nc2ccccc2F)s1`, the inhibition was 8% (inactive).

For `Cc1cccc(Nc2nc3ccccc3s2)c1C`, the inhibition is 0.63% (inactive).

Regarding `COc1ccccc1Nc1ccc(Nc2ccccc2OC)nn1`, the inhibition is -7.41% (inactive).

As for `Cc1nc(CSc2nnc(Nc3cccc(C)c3C)s2)cs1`, the inhibition was 4.77% (inactive).

Take `Cc1ccc(Nc2nc3ccccc3o2)cc1F`: the inhibition was 1.08% (inactive).

As to `O=C1c2ccccc2C(=O)N1CSc1nnc(Nc2ccccc2F)s1`, the inhibition was 5.49% (inactive).

For the compound `Cc1nnc(Nc2ccc(Cl)cc2)s1`, the inhibition was -3.99% (inactive).

`COc1ccccc1Nc1nc(C)cs1`: the inhibition was 0.84% (inactive) and 0.19% (inactive).

`Cc1cc(C)n(C(=O)c2c([N+](=O)[O-])cnn2C)n1`: the inhibition is -7.87% (inactive).

On to `O=C(Cc1ccc(F)cc1)Nc1cccc2cccnc12`, for which the inhibition was 5.65% (inactive).

Regarding `Cc1ccc(Sc2cnccc2C#N)cc1`, the inhibition is -14.2% (inactive).

For `COC(=O)c1cc(C(=O)OCC(=O)N(C)C2CCS(=O)(=O)C2)cc([N+](=O)[O-])c1` (stereo not drawn), the inhibition was -3.52% (inactive).

With `CC1Sc2ccc(S(=O)(=O)N3CCC(C(=O)NCCc4ccccc4)CC3)cc2NC1=O` (stereo not drawn), the inhibition was 6.85% (inactive).

`COc1cc(C2NC(=O)NC(c3ccccc3)=C2C(C)=O)c(Br)c(Br)c1O` (stereo not drawn): the inhibition was 25.1% (inactive).

For `CCOC(=O)c1cc(NC(=O)C2C3C=CC(O3)C2C(=O)O)cc(C(=O)OCC)c1` (stereo not drawn), the inhibition is 6.71% (inactive).

As to `CN1CCN(S(=O)(=O)c2ccc(Oc3cccc(C(F)(F)F)c3)nc2)CC1`, the inhibition is 9.66% (inactive).

`O=c1c(Br)c(N2CCCCC2)cnn1-c1ccccc1`: the inhibition was 3.03% (inactive).

With `CCc1cc(=O)oc2cc(OCC(=O)NCCN3CCOCC3)c(Cl)cc12`, the inhibition was 0.13% (inactive).

On to `Cc1c(Cl)cccc1Nc1ccccc1C(=O)O`, for which the inhibition is 3.44% (inactive).

Turning to `CCOc1ccc(Nc2nc3ccccc3c(=O)s2)cc1`, the inhibition was 4.2% (inactive).

`Cc1ccc(Nc2nc3ccccc3s2)c(C)c1`: the inhibition is 7.17% (inactive).

For `Cc1ccc(Nc2nc3c(s2)CCC3)c(C)c1`, the inhibition was 9.23% (inactive).

`CCOC(=O)c1sc(Nc2ccc(OCC)cc2)nc1C`: the inhibition was -3.93% (inactive).

On to `O=C(c1ccccc1)c1cnc(Nc2ccccc2Cl)s1`, for which the inhibition is 8.39% (inactive).

On to `Clc1ccccc1Nc1nnc(-c2ccncc2)s1`, for which the inhibition was 12.4% (inactive).

For `Cc1cc(=O)[nH]c(Nc2cccc(Cl)c2C)n1`, the inhibition was 3.14% (inactive).

For `N#CC1(Nc2ccc(S(N)(=O)=O)cc2)CCCC1`, the inhibition is 2.96% (inactive).

Take `Cc1ccc2c(C(=O)CN3CCCCC3)c(C)[nH]c2c1`: the inhibition is 3.73% (inactive).

Regarding `COC(=O)c1cc(C(=O)Nc2nnc(C3CC3)s2)cc([N+](=O)[O-])c1`, the inhibition is 11.3% (inactive).

With `O=C(CSc1ccc(Br)cc1)NCC1(N2CCCCC2)CCCCC1`, the inhibition is 5.48% (inactive).

Regarding `CCC1(CC)NC(=O)N(CC(=O)OC(C)C(=O)Nc2ccccc2OC)C1=O` (stereo not drawn), the inhibition is 1.87% (inactive).

As to `CCc1cccc(C)c1NC(=S)NCC1CCN(c2ccc(OC)cc2)C1` (stereo not drawn), the inhibition was 26.6% (inactive).

Regarding `CCOc1ccc(NC(=O)NCC2CCN(c3ccc(OC)cc3)C2)cc1` (stereo not drawn), the inhibition was 5.23% (inactive).

In the case of `CCc1ccc(NC(=O)NCC2CCN(c3ccc(OC)cc3)C2)cc1` (stereo not drawn), the inhibition is 10.4% (inactive).

Consider `COc1ccc(N2CCN(C(=S)Nc3cccc(C)c3)CC2)cc1`, for which the inhibition was 14.2% (inactive).

Regarding `COc1ccc(N2CCC(CNC(=O)Nc3ccc(C)c(C)c3)C2)cc1` (stereo not drawn), the inhibition is 36.2% (inactive).

Regarding `COc1ccc(N2CCC(CNC(=O)Nc3ccc(Cl)cc3)C2)cc1` (stereo not drawn), the inhibition was 23.3% (inactive).

Regarding `COc1ccc(N2CCC(CNC(=S)Nc3c(C)cc(C)cc3C)C2)cc1` (stereo not drawn), the inhibition is 23.7% (inactive).

As for `COc1ccc(C(=O)N2CCC(CCC(=O)Nc3cccc(C)c3)CC2)cc1`, the inhibition is 5.31% (inactive).

For `COCC(C)n1c(C)cc(C(=O)CN2c3cccc4cccc(c34)S2(=O)=O)c1C` (stereo not drawn), the inhibition was 6.1% (inactive).
